# Results taken from the supplement of paper PMC12632987.
# In all, about 4,500 sequences were measured (“median log2 fold change of GCK-ALFA target abundance (FLAG IP / Myc IP barcode read proportion)”: median about 0.078, lowest 2% from about -0.6 on). The entries come from a sample that favours the lowest values as a whole.
# B1: GBRAP_26_5474 (protein)
# chain: VEEEVEAALKEMEKLLKELLDPETAAAATASAFTIVEEAVEEMKKNAKDKEKLKKAAEKAVKEIAADLETLGVDADTRAKIVAKAKAELEKIVKAIEKEA
# B2: GBRAP_160_4004 (protein)
# chain: SEKIEKLIKEIEELVEETIEWMEGLSPEERLTLVRGTVGEIIQLAIESEEVSDESEEKIAELGDETIERVEENKDASLEVWKEILEEFLEKVKKILKEDE
# B3: GBRAP_137_3676 (protein)
# chain: SKVEIEIKEEDGLVEITVTVYDPEKAEETEEKLLDIAHEVGALAVAIKRNEDGSLEITIVVPEEKGEEAEKKVLELAKEYDEVIIKKEKDGKTEEEVIKK
# B4: GBRAP_35_5582 (protein)
# chain: DDVEIILETARDFAEAAIEALKGDDLEEAIRMTEAFVRAAELAIEDLKNDLEALKELAKLLEEVLKAAKEYASDNPEMQKNIERLEELLKRAKELAKKVE
# B5: GBRAP_166_4971 (protein)
# chain: MQEELVEEFKKYIDELAEKMKTANHEEKLELLAEAAEKLKELIEKGLSDEDLKELIEYLIKKAKEVGISTSEVYGALTIIADLNEEQIDILEEAIKKVEK
# B6: GBRAP_106_2558 (protein)
# chain: SKKETAEKIYKEMLEEAKKEIAEHEAWLAKHRSQLTPEEIRAINQYLRDYLVAKLLRKMIEAGIITKEEAKEILEEVRKRKDLDPLEALEYAGKLVLEKI
# B7: GBRAP_78_6731 (protein)
# chain: ELEKLLEEAIKVASEAAKLAVKQASNEVIAEIVEALSHLEEALELVEEGGEKEEILEELEKALEHLKEALKLLPESLTEIKKLLEEAIKLVEEAIKEVKK
# B8: GBRAP_78_6654 (protein)
# chain: EVEELIDKAMEHLDKAAKLTKKLDEESRNELLDLLVEAASHILLSEENGFDLEELKEALEYLKKALEYAKSLNTPVAKEIAEELEKAIEYLEKAIKLLEE
# Target: GABARAP, O95166
# Experiment: median log2 fold change of GCK-ALFA target abundance (FLAG IP / Myc IP barcode read proportion) (log2 ratio); each designed protein is fused to an ALFA-tag nanobody in HEK293 cells to bring the named protein to FLAG-tagged glucokinase (GCK); Myc marks an untargeted standard; higher = target protein stabilised (more abundant)
# Conditions: target protein: 3xFLAG-MCP-GCK-ALFA reporter; HEK293 landing pad (RPLP)
# In short: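 Binders fused to an ALFA nanobody were recombined as a library into HEK293 landing-pad cells, which were induced with 2 μg mL^−1 doxycycline and then transfected to express a FLAG-tagged target and a Myc-tagged standard. After 48 h, circular RNA barcodes recovered by anti-FLAG and anti-Myc immunoprecipitation of lysates were reverse transcribed, amplified and sequenced. Each binder's target abundance is the median log2 ratio of FLAG to Myc barcode read proportions, from barcodes present at ≥10^−7 in both replicates, binders carrying ≥3 barcodes per replicate, a 10^−6 pseudocount and pooled replicates.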
# Sequence of GABARAP, O95166 (O95166 whole entry, the tested form may be a part): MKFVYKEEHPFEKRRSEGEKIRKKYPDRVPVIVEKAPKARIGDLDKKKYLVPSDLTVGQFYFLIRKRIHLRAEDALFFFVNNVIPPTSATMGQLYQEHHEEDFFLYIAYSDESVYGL
row,Binder,median log2 fold change
1,B1,0.241
2,B2,-0.827
3,B3,0.249
4,B4,0.182
5,B5,-0.0848
6,B6,-0.711
7,B7,0.0787
8,B8,0.0422
